Test [1] in a line: qHTS of pediatric cancer cell lines to identify multiple opportunities for drug repurposing: Primary screen for U-2 OS cells (AID 1347096). Also: nearly all actives have a fitted effect of over 50% in size. In a few lines: (§1)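 Viability after 48 h compound treatment at 37C, 500-1,000 cells/well, read as ATP luminescence with CellTiter-Glo. Primary screens used 11-point (MIPE, 0.78 nM-46 µM) or 8-point (NPC, 0.59 nM-46 µM) final concentrations; follow-up screens used 11-point dilutions.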
In general terms: Quantitative high-throughput screening tests each substance at several concentrations.

The nature of test [2]: qHTS of pediatric cancer cell lines to identify multiple opportunities for drug repurposing: Primary screen for Saos-2 cells (AID 1347097). Also: nearly all actives have a fitted effect of over 40% in size. In a few lines: (§2)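 500-1,000 cells/well; 5 h pre-incubation 37 °C/5% CO2; compound pinned; 48 h; CellTiter-Glo, 15 min RT; luminescence. MIPE 11-pt from 0.78 nM, NPC 8-pt from 0.59 nM final. Bortezomib 2.3 µM final as positive control.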

Test [3] can be described thus: qHTS of pediatric cancer cell lines to identify multiple opportunities for drug repurposing: Primary screen for SK-N-SH cells (AID 1347098). Also: nearly all actives have a fitted effect of over 65% in size. In a few lines: (§3)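 Cells (500-1,000/well) rested 5 h, then received compounds for 48 h; metabolically active cells were measured by CellTiter-Glo luminescence. Final concentrations spanned up to 46 µM (MIPE, 11-point) or 0.59 nM-46 µM (NPC, 8-point) in primary screens, 11-point in follow-ups.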

Test [4] in a line: qHTS of pediatric cancer cell lines to identify multiple opportunities for drug repurposing: Primary screen for NB1643 cells (AID 1347099). Also: nearly all actives have a fitted effect of over 50% in size. In a few lines:
as §2

Test [5] in a line: qHTS of pediatric cancer cell lines to identify multiple opportunities for drug repurposing: Primary screen for LAN-5 cells (AID 1347100). In a few lines: as §1
A short description of test [6]: qHTS of pediatric cancer cell lines to identify multiple opportunities for drug repurposing: Primary screen for BT-12 cells (AID 1347101). Also: nearly all actives have a fitted effect of over 25% in size. In a few lines:
as §3

Test [7] can be described thus: qHTS of pediatric cancer cell lines to identify multiple opportunities for drug repurposing: Primary screen for Rh18 cells (AID 1347102). Also: nearly all actives have a fitted effect of over 65% in size. In a few lines: as §1
The nature of test [8]: qHTS of pediatric cancer cell lines to identify multiple opportunities for drug repurposing: Primary screen for OHS-50 cells (AID 1347103). Also: nearly all actives have a fitted effect of over 40% in size. The gist of the method:
as §3

The nature of test [9]: qHTS of pediatric cancer cell lines to identify multiple opportunities for drug repurposing: Primary screen for RD cells (AID 1347104). Also: nearly all actives have a fitted effect of over 55% in size. In a few lines:
as §2

Test [10] can be described thus: qHTS of pediatric cancer cell lines to identify multiple opportunities for drug repurposing: Primary screen for MG 63 (6-TG R) cells (AID 1347105). Also: nearly all actives have a fitted effect of over 50% in size. In a few lines:
as §2

Results filed as inconclusive are left out. Calls of active or inactive are those of the source. Calls follow the shape of the dose curve; as a rule, active = well fitted curve in the direction sought with a large enough effect; inconclusive = small, poorly fitted or top-dose-only effect, or another doubt; inactive = no such curve, though single readings can be large; an effect the other way counts as inactive or inconclusive.
Potency is read from the fitted curve at half-maximal effect.

On to `COc1cc2c(Oc3ccc(NC(=O)C4(C(=O)Nc5ccc(F)cc5)CC4)cc3F)ccnc2cc1OCCCN1CCOCC1`, for which the Potency is 14.8 µM (active) in test [1]; 2.64 µM (active) in [2]; 2.41 µM (active) in test [3]; 6.62 µM (active) in test [4]; 0.372 µM (active) in test [5]; 19.3 µM (active) in test [6]. Further, the Potency is 4.69 µM (active) in [7], 0.385 µM (active) in test [8] and 8.33 µM (active) in [9].
As to `CC1(C)CCC(c2ccc(Cl)cc2)=C(CN2CCN(c3ccc(C(=O)NS(=O)(=O)c4ccc(N[C@H](CCN5CCOCC5)CSc5ccccc5)c(S(=O)(=O)C(F)(F)F)c4)cc3)CC2)C1`, the Potency in test [1] was 7.43 µM (active); in [2] it was 4.18 µM (active); in [3], 24.1 µM (active); in [4] it was 0.0093 µM (active); in [5], 0.0093 µM (active); in test [6], 15.3 µM (active). Moreover, the Potency in [7] is 0.0296 µM (active); in [8], 5.44 µM (active); in test [9] it was 10.5 µM (active); in [10], 9.35 µM (active).
Consider `CC(C)c1ccc(Cn2ccc3c4c(N)nc(NC5CC5)nc4ccc32)cc1`, for which the Potency in test [1] was 18.7 µM (active); in test [2] it was 4.69 µM (active); in test [3], 21.5 µM (active); in [4], 18.7 µM (active); in test [5] it was 18.7 µM (active); in [6] it was 4.32 µM (active). Besides, the Potency is 18.7 µM (active) in test [7], 4.85 µM (active) in test [8] and 14.8 µM (active) in [9].
On to `CC1(C)OC2=C(C(=O)c3ccccc3C2=O)[C@H](NCc2ccccc2)[C@H]1O`, for which the Potency in test [1] was 9.35 µM (active); in test [2], 5.9 µM (active); in test [3], 4.82 µM (active); in test [4] it was 4.18 µM (active); in [5], 5.26 µM (active); in test [6] it was 13.7 µM (active). Further, the Potency in [7] is 7.43 µM (active); in test [8] it was 4.32 µM (active); in test [9], 10.5 µM (active); in test [10], 9.35 µM (active).
As for `CNC(=O)c1ccc(N2C(=S)N(c3cnc(C#N)c(C(F)(F)F)c3)C(=O)C23CCC3)cc1F`, the Potency in [1] was 14.8 µM (active); in [3], 1.21 µM (active); in [4], 3.32 µM (active); in [5], 8.33 µM (active); in test [6], 19.3 µM (active); in test [7], 14.8 µM (active). For the same molecule, the Potency in test [9] was 5.9 µM (active); in [10], 2.35 µM (active). In addition, in test [2], the Potency entry is “inactive”.
Take `C1=CCOCc2cc(ccc2OCCN2CCCC2)Nc2nccc(n2)-c2cccc(c2)OCC1`: in test [1], the Potency result was “inactive”. For the same molecule, the Potency was 5.26 µM (active) in [2]; 7.64 µM (active) in [3]; 7.43 µM (active) in test [4]; 2.64 µM (active) in test [5]; 7.69 µM (active) in test [6]; 7.43 µM (active) in test [7]. Moreover, the values for the Potency in test [8], in [9] and in test [10] were 2.17 µM (active), 11.8 µM (active) and 11.8 µM (active), respectively.
With `Nc1nccc(Oc2ccc(NC(=O)c3c[nH]cc(-c4ccc(F)cc4)c3=O)cc2F)c1Cl`, the Potency entry in test [1] is “inactive”. Moreover, the Potency in test [2] is 18.7 µM (active); in test [3], 6.81 µM (active); in test [4], 14.8 µM (active); in [5], 1.18 µM (active); in test [6], 13.7 µM (active); in [7], 18.7 µM (active). Further, the figures for the Potency in [8], in [9] and in [10] were 7.69 µM (active), 26.4 µM (active) and 18.7 µM (active), respectively.
For the molecule `C[C@H]1C[C@@H]2[C@@H]([C@@H](O)C[C@@]3(C)[C@H]2CC[C@]3(O)C(=O)CO)[C@@]2(C)C=CC(=O)C=C12`, the Potency entry in [1], in test [2], in [3], in test [4], in [5] and in test [6] was “inactive” each time. The Potency result in [7], in test [8] and in test [9] was “inactive” throughout.
`O=C(C=Cc1cccc(S(=O)(=O)Nc2ccccc2)c1)NO`: the Potency in test [1] is 5.4 µM (active); in test [2] it was 6.79 µM (active); in test [3], 6.22 µM (active); in test [4], 0.679 µM (active); in test [5], 1.21 µM (active); in test [6], 11.1 µM (active). Also, the Potency in test [7] is 1.91 µM (active); in test [8], 3.95 µM (active); in test [9], 9.59 µM (active); in [10], 6.79 µM (active).
Regarding `Cc1ccc(-c2ncn(-c3ccc(Nc4nccc(-c5cccc(N6CCOCC6)c5)n4)cc3)n2)cn1`, the Potency is 0.235 µM (active) in test [1]; 0.0935 µM (active) in test [2]; 0.383 µM (active) in test [3]; 0.0526 µM (active) in [4]; 0.0662 µM (active) in test [5]; 0.122 µM (active) in [6]. In addition, the Potency was 0.0526 µM (active) in test [7], 0.217 µM (active) in test [8] and 0.105 µM (active) in test [9].
Turning to `COC(=O)[C@]12CCC(C)(C)C[C@@H]1[C@@H]1C(=O)C=C3[C@@]4(C)C=C(C#N)C(=O)C(C)(C)[C@@H]4CC[C@@]3(C)[C@]1(C)CC2`, the Potency in [1] was 0.935 µM (active); in test [2] it was 0.743 µM (active); in test [3], 1.92 µM (active); in [4], 0.662 µM (active); in test [5], 0.833 µM (active); in [6], 0.968 µM (active). For the same molecule, the Potency was 0.935 µM (active) in test [7], 0.685 µM (active) in test [8], 0.526 µM (active) in test [9] and 0.743 µM (active) in test [10].
On to `Nc1ccccc1NC(=O)c1ccc(CNc2nccc(-c3cccnc3)n2)cc1`, for which the Potency was 4.69 µM (active) in test [1]; 2.35 µM (active) in test [2]; 2.41 µM (active) in [3]; 0.296 µM (active) in test [4]; 0.743 µM (active) in test [5]; 4.85 µM (active) in test [6]. The Potency in [7] was 2.09 µM (active); in test [8], 0.968 µM (active); in [9], 2.96 µM (active); in test [10] it was 3.72 µM (active).
For `Cc1cc(Nc2cc(N3CCN(C)CC3)nc(Sc3ccc(NC(=O)C4CC4)cc3)n2)n[nH]1`, the Potency result in [1] and in test [2] was “inactive” each time. For the same molecule, the Potency in test [3] was 21.5 µM (active); in test [4] it was 20.9 µM (active); in test [5], 0.105 µM (active); in [6], 21.7 µM (active); in [7], 16.6 µM (active); in [8], 6.85 µM (active). Also, the Potency in test [9] was 18.7 µM (active).
